According to PubChem BioAssay (Tox21):
“And” between values parts separate entries of the source, which are not always exact repeats. Equal entries are not always repeated. Records with an inconclusive call do not appear. Entries that show only a call come without a potency. Some structures have more than one record in an assay (separate samples or runs), and their calls can disagree. The source made the active and inactive calls. Calls come from the whole dose curve; as a rule, active = well fitted cell-killing curve with a large enough effect in the repeat runs; inconclusive = weak or mixed curves, or effect the other way; inactive = no such curve, though single readings can be large or run the other way.
Potency is the fitted concentration of half-maximal effect.

Experiment: Caspase-3/7 induction in CHO-K1 cells by small molecules, qHTS cell viability counter screen (AID 1346979); note: nearly all actives have a fitted effect of over 35% in size
Conditions: CellTiter-Fluor fluorescence, 17 h; series mostly up to 92.4 µM; activity change, negative = cytotoxicity: at the top concentration
Text: National Center for Advancing Translational Sciences [NCATS]
NIH Chemical Genomics Center [NCGC]
U.S. Environmental Protection Agency [EPA]
National Institutes of Environmental Health Sciences [NIEHS]
National Toxicology Program [NTP]
U.S. Food and Drug Administration [FDA]
Apoptosis is a process of programmed cell death and plays a central role in the development of multicellular organisms. It is a highly regulated process and induces cell death by activating caspases, which are the members of cysteine aspartic acid-specific protease (caspase) family. Caspases involved in apoptosis are classified by their mechanism of action as initiator caspases (caspase-2, -8, -9 and -10) and executioner caspases (caspase-3, -6, and -7). Inhibition of apoptosis results in number of cancers, autoimmune diseases, inflammatory diseases and viral infection. To identify small molecule compounds that induce apoptosis, a homogeneous, luminescent Caspase-Glo 3/7 assay was used. Wild type CHO-K1 cells were used to screen Tox21 libraries for identifying caspase-3/7 activity inducers. Also cytotoxicity of the compounds was tested in parallel by measuring the cell viability using CellTiter-Fluor assay system in the same wells.
Tox21 Assay Protocol Summary:
CHO-K1 cells were dispensed at 1,500 per well in 5uL of culture medium into white solid bottom 1536-well plates (Corning Life Sciences, Corning, NY) using a Multidrop Combi (Thermo Scientific, Waltham, MA) dispenser. The assay plates were incubated at 37 C and 5% CO2 for 5hr, and then 23nL of compounds dissolved in DMSO and positive control were transferred using a Pintool station (Wako, San Diego, CA). The assay plates were incubated at 37C and 5% CO2 for 17hr. For cytotoxicity read, after 16hr incubation at 37C, 1uL CellTiter-Fluor reagent (Promega Corporation, Madison, WI) was added to each well of the assay plates using Flying Reagent Dispenser (FRD, Aurora Discovery, San Diego, CA). After 1hr incubation at 37C and 5% CO2, the fluorescence signal was quantified using a ViewLux plate reader (PerkinElmer, Shelton, CT).
In the case of `Cc1cccc(C(=O)O)c1`, the Potency was 3.4 µM (active) and inactive.
In the case of `CCCCOCCOCCOCCO`, the Potency was “inactive”.
For `COC(C)COC(C)COC(C)CO` (stereo not given), the Potency was “inactive”.
For `CC1=CC2C3CC(C=C3C)C2C1` (stereo not given), the Potency was “inactive”.
With `c1cc(N(CC2CO2)CC2CO2)ccc1OCC1CO1` (stereo not given) the Potency was 48.6 µM (active) and 27.3 µM (active).
For `CN(C)c1nc(N(C)C)nc(N(C)C)n1`, the Potency was “inactive”.
For `CC(=O)CC/C=C(\C)CCC=C(C)C`, the Potency was “inactive”.
In the case of `c1ccncc1`, the Potency was “inactive”.
For `Nc1ncnc2nc[nH]c12`, the Potency was “inactive”.
For `O=C(Nc1ccc(Cl)cc1)Nc1ccc(Cl)c(Cl)c1`, the Potency was 19.2 µM (active) and 17.2 µM (active) and 18.8 µM (active).
For `c1ccc(Nc2ccccc2)cc1`, the “activity change, negative = cytotoxicity” value was -1.61% (inactive).
For `O=C(O)c1ccccc1Nc1cccc(C(F)(F)F)c1`, the Potency was “inactive”.
With `OCCO` the Potency was “inactive”.
With `CN(C)CCN(Cc1cccs1)c1ccccn1` the Potency was “inactive”.
With `CCC(C)OC(=O)c1ccc(O)cc1` (stereo not given) the Potency was “inactive”.
In the case of `CCOCCOCCO`, the Potency was “inactive”.
For `C=C(C)C(=O)OCCOC(=O)C(=C)C`, the Potency was “inactive”.
For `Nc1ccc(Nc2ccccc2)cc1`, the Potency was 53.9 µM (active) and 43.3 µM (active) and 48.6 µM (active).
In the case of `CCCCC/C=C/C=C/C=O`, the Potency was “inactive and 61.1 µM (active)”.
With `CC(C)OC(=O)C(C)(C)Oc1ccc(C(=O)c2ccc(Cl)cc2)cc1` the Potency was 54.5 µM (active).
In the case of `CCCC(=O)O`, the Potency was “inactive”.
For `OC[C@H]1O[C@@H]2O[C@H]3[C@H](O)[C@@H](O)[C@@H](O[C@H]4[C@H](O)[C@@H](O)[C@@H](O[C@H]5[C@H](O)[C@@H](O)[C@@H](O[C@H]6[C@H](O)[C@@H](O)[C@@H](O[C@H]7[C@H](O)[C@@H](O)[C@@H](O[C@H]8[C@H](O)[C@@H](O)[C@@H](O[C@H]1[C@H](O)[C@H]2O)O[C@@H]8CO)O[C@@H]7CO)O[C@@H]6CO)O[C@@H]5CO)O[C@@H]4CO)O[C@@H]3CO`, the Potency was “inactive”.
For `C=C(C)C1CC=C(C)CC1` (stereo not given), the Potency was “inactive”.
In the case of `COC(=O)C1=C(C)NC(C)=C(C(=O)OCCN(C)Cc2ccccc2)C1c1cccc([N+](=O)[O-])c1` (stereo not given), the Potency was 30.5 µM (active) and 26.6 µM (active).
With `C#C[C@]1(O)CC[C@H]2[C@@H]3CCc4cc(OC)ccc4[C@H]3CC[C@@]21C` the Potency was 27.3 µM (active) and 18.8 µM (active).
For `CC(C)=CCC/C(C)=C\CO`, the Potency was “inactive”.
With `Cc1cccc(N(C)C(=S)Oc2ccc3ccccc3c2)c1` the “activity change, negative = cytotoxicity” value was -0.804% [at 42.5 µM] (inactive).
In the case of `S=C(NC1CCCCC1)NC1CCCCC1`, the Potency was 60 µM (active) and 43.3 µM (active).
In the case of `c1ccc2sc(SSN3CCOCC3)nc2c1`, the Potency was 61 µM (active) and 61.1 µM (active).
In the case of `CCC(C)CO` (stereo not given), the Potency was “inactive”.
With `Cc1ncc[nH]1` the Potency was “inactive”.
For `COC(=O)Nc1nc2ccc(S(=O)c3ccccc3)cc2[nH]1` (stereo not given), the Potency was 8.41 µM (active).
With `COc1cc([C@@H]2c3cc4c(cc3[C@H](O)[C@H]3COC(=O)[C@H]23)OCO4)cc(OC)c1OC` the Potency was 8.6 nM (active) and 21.1 nM (active).
For `COc1cccc2c1C(=O)c1c(O)c3c(c(O)c1C2=O)C[C@@](O)(C(=O)CO)C[C@@H]3O[C@H]1C[C@H](N)[C@H](O)[C@H](C)O1`, the Potency was 9.67 µM (active) and 21.1 µM (active).
For `CC(C)CC(C)(O)C#CC(C)(O)CC(C)C` (stereo not given), the Potency was 15 µM (active) and inactive.
With `CCCCC(CC)COP(=O)(OCC(CC)CCCC)OCC(CC)CCCC` (stereo not given) the Potency was “inactive”.
In the case of `OC(CCl)CCl`, the Potency was “inactive”.
In the case of `CCCCOCCOCCO`, the Potency was “inactive”.
With `CC1=CCC(C(C)(C)O)CC1` (stereo not given) the Potency was “inactive”.
With `O=Cc1ccccc1O` the Potency was “inactive”.
